PubChem BioAssay AID1159580 (chemical genetic matrix, 2015)
The campaign covered roughly 5,500 compounds. About 2,000 (36%) were called active. About 18% were inconclusive and are not listed. Rule as the data show it: active = normalized growth mostly below about 0.91 (no sharp cut-off); inconclusive = no clear call, values can overlap the other calls; inactive = mostly above about 0.92. The list shows a part of the results.

Experiment: chemical genetic growth profiling, strain panel (AID 1159580);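 also: tested at 20 µM; growth read once vehicle control cultures reached saturation at 30 °C; 1 = growth at the plate median or of vehicle wells; lower values mean less growth of the strain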
Conditions: growth OD

Measured: normalized growth

CCOC(=O)C1=C[C@]2(CC)CCCN3CCc4c(n1c1ccccc41)[C@@H]32
active: S. cerevisiae deletion strains, locus YNL307C, strain MCK1, active compounds read low 0.879 | S. cerevisiae deletion strains, locus YOR184W, strain ser1, active compounds read low 0.859
inactive: S. cerevisiae deletion strains, locus YKL009W, strain mrt4, active compounds read low 0.964 | S. cerevisiae deletion strains, locus YKL068W, active compounds read low 0.988 | S. cerevisiae deletion strains, locus YKL085W, strain MDH1 (second series), active compounds read low 0.992 | S. cerevisiae deletion strains, locus YKL085W, strain MDH1, active compounds read low 0.992 | S. cerevisiae deletion strains, locus YKL160W, strain elf1, active compounds read low 1.03 | S. cerevisiae deletion strains, locus YKL190W, strain CNB1, active compounds read low 0.982 | S. cerevisiae deletion strains, locus YKR001C, strain vps1, active compounds read low 0.933 | S. cerevisiae deletion strains, locus YKR026C, strain gcn3, active compounds read low 1.01 | S. cerevisiae deletion strains, locus YKR091W, strain srl3, active compounds read low 1.01 | S. cerevisiae deletion strains, locus YLL001W, strain dnm1, active compounds read low 1.03 | S. cerevisiae deletion strains, locus YLL026W, active compounds read low 1.02 | S. cerevisiae deletion strains, locus YLL041C, strain sdh2, active compounds read low 1.02 | S. cerevisiae deletion strains, locus YLR027C, strain aat2, active compounds read low 1.02 | S. cerevisiae deletion strains, locus YLR039C, strain RIC1, active compounds read low 0.924 | S. cerevisiae deletion strains, locus YLR058C, strain SHM2, active compounds read low 0.963 | S. cerevisiae deletion strains, locus YLR102C, strain apc9, active compounds read low 0.969 | S. cerevisiae deletion strains, locus YLR113W, strain HOG1, active compounds read low 1.01 | S. cerevisiae deletion strains, locus YLR221C, strain rsa3, active compounds read low 1.02 | S. cerevisiae deletion strains, locus YLR258W, strain gsy2, active compounds read low 1.02 | S. cerevisiae deletion strains, locus YLR262C, strain YPT6 (second series), active compounds read low 0.996 | S. cerevisiae deletion strains, locus YLR262C, strain YPT6, active compounds read low 0.852 | S. cerevisiae deletion strains, locus YLR268W, strain sec22, active compounds read low 0.923 | S. cerevisiae deletion strains, locus YLR320W, strain mms22, active compounds read low 0.986 | S. cerevisiae deletion strains, locus YLR330W, strain CHS5, active compounds read low 0.992 | S. cerevisiae deletion strains, locus YLR342W, strain FKS1 (second series), active compounds read low 0.928 | S. cerevisiae deletion strains, locus YLR342W, strain FKS1, active compounds read low 1.01 | S. cerevisiae deletion strains, locus YLR357W, strain rsc2, active compounds read low 1.07 | S. cerevisiae deletion strains, locus YLR370C, strain arc18, active compounds read low 1.02 | S. cerevisiae deletion strains, locus YLR371W, strain rom2, active compounds read low 0.985 | S. cerevisiae deletion strains, locus YLR384C, strain iki3, active compounds read low 1.04 | S. cerevisiae deletion strains, locus YLR418C, strain cdc73, active compounds read low 0.915 | S. cerevisiae deletion strains, locus YML016C, strain PPZ1, active compounds read low 0.985 | S. cerevisiae deletion strains, locus YML032C, strain rad52, active compounds read low 0.95 | S. cerevisiae deletion strains, locus YML120C, strain ndi1, active compounds read low 1.01 | S. cerevisiae deletion strains, locus YML124C, strain tub3, active compounds read low 0.979 | S. cerevisiae deletion strains, locus YMR058W, strain fet3, active compounds read low 1.02 | S. cerevisiae deletion strains, locus YMR078C, strain ctf18, active compounds read low 0.977 | S. cerevisiae deletion strains, locus YMR125W, strain sto1, active compounds read low 1.02 | S. cerevisiae deletion strains, locus YMR129W, active compounds read low 1.02 | S. cerevisiae deletion strains, locus YMR205C, strain PFK2, active compounds read low 0.995 | S. cerevisiae deletion strains, locus YMR223W, strain ubp8, active compounds read low 0.961 | S. cerevisiae deletion strains, locus YMR231W, strain pep5, active compounds read low 1.02 | S. cerevisiae deletion strains, locus YMR263W, strain SAP30, active compounds read low 0.987 | S. cerevisiae deletion strains, locus YMR307W, strain GAS1, active compounds read low 1.01 | S. cerevisiae deletion strains, locus YNL067W, strain RPL9B, active compounds read low 0.949 | S. cerevisiae deletion strains, locus YNL071W, strain lat1, active compounds read low 1.01 | S. cerevisiae deletion strains, locus YNL128W, strain TEP1, active compounds read low 0.988 | S. cerevisiae deletion strains, locus YNL183C, strain NPR1, active compounds read low 0.947 | S. cerevisiae deletion strains, locus YNL209W, strain ssb2, active compounds read low 1.05 | S. cerevisiae deletion strains, locus YNL233W, strain BNI4, active compounds read low 0.931 | S. cerevisiae deletion strains, locus YNL248C, strain rpa49, active compounds read low 1.05 | S. cerevisiae deletion strains, locus YNL250W, strain rad50, active compounds read low 0.978 | S. cerevisiae deletion strains, locus YNL271C, strain bni1, active compounds read low 0.981 | S. cerevisiae deletion strains, locus YNL298W, strain CLA4, active compounds read low 0.98 | S. cerevisiae deletion strains, locus YNL322C, strain KRE1 (second series), active compounds read low 1.02 | S. cerevisiae deletion strains, locus YNL322C, strain KRE1, active compounds read low 0.986 | S. cerevisiae deletion strains, locus YNR049C, strain mso1, active compounds read low 1.02 | S. cerevisiae deletion strains, locus YNR052C, strain pop2, active compounds read low 0.979 | S. cerevisiae deletion strains, locus YOL006C, strain TOP1, active compounds read low 0.803 | S. cerevisiae deletion strains, locus YOL012C, strain htz1 0.935 | S. cerevisiae deletion strains, locus YOL147C, strain pex11, active compounds read low 0.984 | S. cerevisiae deletion strains, locus YOR001W, strain rrp6, active compounds read low 1.02 | S. cerevisiae deletion strains, locus YOR061W, strain CKA2, active compounds read low 0.964 | S. cerevisiae deletion strains, locus YOR069W, strain VPS5, active compounds read low 0.986 | S. cerevisiae deletion strains, locus YOR070C, strain gyp1, active compounds read low 1.01 | S. cerevisiae deletion strains, locus YOR080W, strain dia2, active compounds read low 1.03 | S. cerevisiae deletion strains, locus YOR083W, strain WHI5, active compounds read low 1.01 | S. cerevisiae deletion strains, locus YOR106W, strain vam3, active compounds read low 1.04 | S. cerevisiae deletion strains, locus YOR136W, strain idh2, active compounds read low 0.978 | S. cerevisiae deletion strains, locus YOR144C, strain elg1, active compounds read low 0.994 | S. cerevisiae deletion strains, locus YOR231W, strain MKK1, active compounds read low 1.02 | S. cerevisiae deletion strains, locus YOR265W, strain rbl2, active compounds read low 1.02 | S. cerevisiae deletion strains, locus YOR270C, strain vph1, active compounds read low 0.957 | S. cerevisiae deletion strains, locus YOR290C, strain snf2, active compounds read low 1.01 | S. cerevisiae deletion strains, locus YOR316C, strain cot1, active compounds read low 0.974 | S. cerevisiae deletion strains, locus YPL051W, strain arl3, active compounds read low 1.01 | S. cerevisiae deletion strains, locus YPL055C, strain LGE1, active compounds read low 0.887 | S. cerevisiae deletion strains, locus YPL078C, strain atp4, active compounds read low 1.01 | S. cerevisiae deletion strains, locus YPL106C, strain sse1, active compounds read low 1.03 | S. cerevisiae deletion strains, locus YPL240C, strain hsp82, active compounds read low 1.04 | S. cerevisiae deletion strains, locus YPL256C, strain CLN2, active compounds read low 0.999 | S. cerevisiae deletion strains, locus YPR119W, strain clb2, active compounds read low 0.986 | S. cerevisiae deletion strains, locus YPR141C, strain kar3, active compounds read low 0.986 | S. cerevisiae deletion strains, locus YPR163C, strain tif3, active compounds read low 0.936 | S. cerevisiae deletion strains, locus YPR167C, strain met16, active compounds read low 0.989 | S. cerevisiae deletion strains, strain wtn01, active compounds read low 0.993 | S. cerevisiae strains, strain wild type, active compounds read low 0.974
